# Results filed as inconclusive are left out. More than one record can exist for a structure, and the calls need not agree. The source made the active and inactive calls. The calls were made as follows: active = hit-call score of the fitted dose curve at least 0.9, where 1 is the maximum; inconclusive = response in the unintended direction; inactive = score below 0.9.
# Tested on: guinea pig Dopamine Transporter (DAT), gene 100714898
# Assay: NVS_TR_gDAT: NovaScreen (NVS) Transporter Assay for guinea pig Dopamine Transporter (DAT) (AID 2283369);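 also: active compounds lower bound radioligand signal relative to DMSO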
# Procedure: NVS_TR_gDAT is a biochemical, single-readout assay that uses extracted gene-proteins from Guinea pig striatal membranes in a tissue-based cell-free assay. Measurements were taken 2 hours after chemical dosing in a 48-well plate.NVS_TR_gDAT is one of one assay component(s) measured or calculated from the NVS_TR_gDAT assay. It is designed to make measurements of radioligand binding, a form of binding reporter, as detected with scintillation counting signals by Filter-based radiodetection technology.Data from the assay component NVS_TR_gDAT was analyzed into 1 assay endpoint. This assay endpoint, NVS_TR_gDAT, was analyzed in the positive analysis fitting direction relative to DMSO as the negative control and baseline of activity. Using a type of binding reporter, loss-of-signal activity can be used to understand changes in the binding as they relate to the gene Slc6a3. Furthermore, this assay endpoint can be referred to as a primary readout, because the performed assay has only produced 1 assay endpoint. To generalize the intended target to other relatable targets, this assay endpoint is annotated to the transporter intended target family, where the subfamily is neurotransmitter transporter.
# Binding assays used specific radioligands (tritiated, iodinated) with non-radioactive competitive displacement ligands in agonist or antagonist protocols (as indicated) and various reference compounds and inhibitors to titrate specific binding to receptors and transporters. Most enzyme assays (CYPs, kinases, phosphatases, proteases, HDACs) used recombinant protein and specific substrates (fluorescence mostly, some colorimetric and radioactive) and inhibitors, followed by a biochemical separation of substrate and product. All assays for the biochemical HTS were initially run in duplicate at a single concentration (10 uM for CYP450 assays and 25 uM for all others). Assay-chemical combinations meeting a pre-defined threshold (e.g., 30% inhibition and other criteria defined below) were then run in singleton concentration-response format with maximum concentration of 20 uM for CYPs and 50 uM for all others. Each assay was run with positive and negative controls, and concurrent controls on every plate. The follow-up (secondary) screen tested active chemical-pairs in concentration series, as well as a few additional assays not tested in the primary screen, some selected negative inactives, and several cases re-run in the concentration series for confirmatory purposes.
SMILES,AC50,outcome
C=CCC1=C(C)[C@@H](OC(=O)[C@@H]2[C@@H](C=C(C)C)C2(C)C)CC1=O,20.3 µM (active),
C#CCOS(=O)OC1CCCCC1Oc1ccc(C(C)(C)C)cc1 (stereo unspecified),15.6 µM (active),
COc1ccc(C(c2ccc(OC)cc2)C(Cl)(Cl)Cl)cc1,14 µM (active),
C=CCC1=C(C)C(OC(=O)C2C(C=C(C)C)C2(C)C)CC1=O (stereo unspecified),26.2 µM (active),inactive
CC1COC(Cn2cncn2)(c2ccc(Oc3ccc(Cl)cc3)cc2Cl)O1 (stereo unspecified),12.3 µM (active),
Fc1ccc(Oc2ccnc3cc(Cl)cc(Cl)c23)cc1,13.8 µM (active),
CCCCOC(=O)c1ccccc1C(=O)OCCCC,19.5 µM (active),inactive
COC(=O)C(C)Oc1ccc(Oc2ccc(Cl)cc2Cl)cc1 (stereo unspecified),,inactive
CC1=C(C(=O)Nc2ccccc2)SCCO1,13.9 µM (active),
